Measured values as given in PubChem BioAssay (NCATS).
Results filed as inconclusive are left out. Entries that show only a call come without a potency. The source holds several records for some structures; these can differ, active in one and inactive in another. Activity calls are given as the source filed them. The call rests on the fitted dose curve; in most records, active means well fitted inhibition curve with a large enough effect; inconclusive means small, poorly fitted or top-dose-only effect; inactive means flat fitted curve, though single readings scatter.

Molecular target: Glutathione peroxidase 1 (Homo sapiens) (UniProt P07203)
Sequence (P07203 whole entry, looked up): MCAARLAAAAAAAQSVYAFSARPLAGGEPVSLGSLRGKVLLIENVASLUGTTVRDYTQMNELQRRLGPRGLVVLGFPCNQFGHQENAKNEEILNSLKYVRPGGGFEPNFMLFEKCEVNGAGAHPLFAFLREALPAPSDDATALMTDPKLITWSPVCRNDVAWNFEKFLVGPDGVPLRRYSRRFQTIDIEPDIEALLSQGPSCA
Assay: Primary qHTS Assay for Inhibitors of Recombinant Selenoprotein Glutathione Peroxidase 1 (GPX1) (AID 1845191); further: nearly all actives have a fitted effect of over 65% in size
Settings: recombinant GPX1, GR-coupled NADPH fluorescence, 15 min; series mostly up to 48.8 µM; activity, negative = inhibition: at the top concentration
From the text: Assay Provider: Elias S.J. Arner MD PhD.
Department of Medical Biochemistry and Biophysics
Karolinska Institutet, Solna, Stockholm, Sweden
Selenoprotein glutathione peroxidases (GPX), like the ubiquitously expressed GPX1 and the ferroptosis modulator GPX4, enact their antioxidant activities by reducing hydroperoxides using glutathione. […] GPX1 and GPX4 inhibitors have thus shown promise as anti-cancer agents. Existing inhibitors are often promiscuous, or modulate GPX activity only indirectly, so novel direct inhibitors identified through screening against GPX1 and GPX4 could be valuable. Here, we developed optimized glutathione reductase (GR)-coupled GPX assays for the biochemical high-throughput screen (HTS) of almost 12,000 compounds with known mechanisms of action. Initial hits were triaged using a GR counter-screen, assessed for isoform specificity using a separate GPX2 assay, and were assessed for general selenocysteine-targeting activity using a thioredoxin reductase (TXNRD1) assay. With this suite of assays, we identified novel GPX1/GPX2- and GPX4-specific inhibitors and can here present a validated pipeline for future discovery research for selenoprotein-targeting agents.
SEQUENCE No. (e.g., 1, 2, 3, etc.); […] (e.g., Cells, Incubation, Reagent, etc.); VALUE; DESCRIPTION.
1; Reagent 1; 3 uL; GPx1 enzyme or no enzyme control in 1536-well, black, solid Greiner assay plate.
2; Compound; 25 nL; Kalypsis pin tool (Wako USA) equipped with a 1536-well pin head.
3; Incubation; 30 min; room temperature.
4; Reagent 2; 1 uL; 10 nM GPX1, 1 mM GSH, 0.5 mM CHP, 0.5 mM NADPH, 100 nM GR, 0.01% BSA substrate
5; Detection; Fluorescence; ViewLux microplate reader, excitation 340 nm and emission 450 nm.
6; Incubation; 15 min; room temperature.
7; Detection; Fluorescence; ViewLux microplate reader, excitation 340 nm and emission 450 nm.
NOTES (numbers refer to Sequence numbers above)
1. 3 uL of 16.66 nM GPX1 and 0.016% BSA in assay buffer (50 mM Tris-HCl, 2 mM EDTA (pH 7.5), 150 mM NaCl) was added to columns 3-48 of 1536-well assay plates using a BioRAPTR Flying Reagent Dispenser (Let's Go Robotics (LGR), Carlsbad, CA). A no-enzyme control (0.01% BSA in TES assay buffer) was added to columns 1-2.
2. 25 nL of test compounds and DMSO controls were added to each well with a pin tool (Kalypsys).
3. The assay plates were incubated for 30 minutes at room temperature.
4. 1 uL of master mix (500 nM glutathione reductase (GR), 5 mM reduced glutathione (GSH), 2.5 mM NADPH in assay buffer) was added. 1 uL of cumene hydroperoxide (CHP) ([2.5 mM] in 50% EtOH) was then added within 5 minutes to initiate the reaction. Final concentrations were: 10 nM GPX1, 1 mM GSH, 0.5 mM CHP, 0.5 mM NADPH, 100 nM GR, 0.01% BSA.
5. Initial fluorescence readout (t=0) at 340/450 nm was measured using a ViewLux multimodal detector (PerkinElmer, Waltham, MA).
7. Endpoint fluorescence readout (t=15) at 340/450 nm was measured 15 min after room temperature incubation.
Potency means the concentration at half of the fitted maximal effect.

| Structure (SMILES) | Potency | activity, negative = inhibition |
| --- | --- | --- |
| COc1nc(C)nc(Cl)c1NC1=NCCN1 | inactive |  |
| O=C(c1ccc(OCCN2CCCCC2)cc1)c1c(-c2ccc(O)cc2)sc2cc(O)ccc12 | inactive |  |
| CC[C@@]1(O)C(=O)OCc2c1cc1n(c2=O)Cc2cc3c(CN(C)C)c(O)ccc3nc2-1 | inactive |  |
| CCCCc1oc2ccccc2c1C(=O)c1cc(I)c(OCCN(CC)CC)c(I)c1 | inactive |  |
| NS(=O)(=O)c1cc2c(cc1Cl)NCNS2(=O)=O | inactive |  |
| CN(C)C(=O)C(CCN1CCC(O)(c2ccc(Cl)cc2)CC1)(c1ccccc1)c1ccccc1 | inactive |  |
| NCCS(=O)(=O)O | inactive |  |
| CC(C)(Oc1ccc(C2CC2(Cl)Cl)cc1)C(=O)O (stereo not given) | inactive |  |
| NC(CO)C(=O)NNCc1ccc(O)c(O)c1O (stereo not given) | inactive |  |
| CC(C)Cc1ccc(C(C)C(=O)O)cc1 (stereo not given) | inactive |  |
| CC(C)C(=O)Nc1ccc([N+](=O)[O-])c(C(F)(F)F)c1 | inactive |  |
| NC(=O)OCC(COC(N)=O)c1ccccc1 | inactive |  |
| CNCCCC12CCC(c3ccccc31)c1ccccc12 | inactive |  |
| Cn1c(=O)c2c(ncn2C)n(C)c1=O | inactive |  |
| CCc1cccc2c3c([nH]c12)C(CC)(CC(=O)O)OCC3 (stereo not given) | inactive |  |
| O=C(c1ccc(F)cc1)C1CCN(CCn2c(=O)[nH]c3ccccc3c2=O)CC1 | inactive |  |
| N[C@@H](Cc1c[nH]c2ccc(O)cc12)C(=O)O | inactive |  |
| CCCNCC(O)COc1ccccc1C(=O)CCc1ccccc1 (stereo not given) | inactive |  |
| Cn1cnc2c1c(=O)[nH]c(=O)n2C | inactive |  |
| COc1ccccc1OCC(O)CN1CCN(CC(=O)Nc2c(C)cccc2C)CC1 (stereo not given) | inactive |  |

| Structure (SMILES) | Potency | activity, negative = inhibition |
| --- | --- | --- |
| Clc1ccc2nsnc2c1NC1=NCCN1 | inactive |  |
| CN(C)CCCN1c2ccccc2CCc2ccc(Cl)cc21 | inactive |  |
| COc1ccccc1OCCNCC(O)COc1cccc2[nH]c3ccccc3c12 (stereo not given) | inactive |  |
| CC1COc2c(N3CCN(C)CC3)c(F)cc3c(=O)c(C(=O)O)cn1c23 (stereo not given) | inactive |  |
| Clc1ccccc1C(c1ccccc1)(c1ccccc1)n1ccnc1 | inactive |  |
| CN1CCN(C2=Nc3cc(Cl)ccc3Nc3ccccc32)CC1 | inactive |  |
| Nc1nnc(-c2cccc(Cl)c2Cl)c(N)n1 | inactive |  |
| CC#C[C@]1(O)CC[C@H]2[C@@H]3CCC4=CC(=O)CCC4=C3[C@@H](c3ccc(N(C)C)cc3)C[C@@]21C | inactive |  |
| Cc1ccccc1N1C(=O)c2cc(S(N)(=O)=O)c(Cl)cc2NC1C (stereo not given) | inactive |  |
| CC(C(=O)O)c1cccc(C(=O)c2ccccc2)c1 (stereo not given) | inactive |  |
| Cc1cc(C(C)(C)C)c(O)c(C)c1CC1=NCCN1 | inactive |  |
| CN(C)CCC=C1c2ccccc2C=Cc2ccccc21 | inactive |  |
| CN1CCN2c3ccccc3Cc3ccccc3C2C1 (stereo not given) | inactive |  |
| CCOC(=O)C(C)(C)Oc1ccc(Cl)cc1 | inactive |  |
| COc1cc2nc(N3CCN(C(=O)C4COc5ccccc5O4)CC3)nc(N)c2cc1OC (stereo not given) | 18 µM (active) and inactive |  |
| NC12CC3CC(CC(C3)C1)C2 | inactive |  |
| CN1CCC(=C2c3ccccc3C=Cc3ccccc32)CC1 | inactive |  |
| Cc1cn([C@H]2C[C@H](N=[N+]=[N-])[C@@H](CO)O2)c(=O)[nH]c1=O |  | -9.56% (inactive) |
| Cc1cnc(C(=O)NCCc2ccc(S(=O)(=O)NC(=O)NC3CCCCC3)cc2)cn1 | inactive |  |
| CS(=O)(=O)Nc1ccc([N+](=O)[O-])cc1Oc1ccccc1 | inactive |  |
